Shown are actives, neighbours in structure and some others; about 17% of the full set was active somewhere.
HT1080-NT tox: qHTS for induction of synthetic lethality in tumor cells producing 2HG: qHTS for the HT-1080-NT fibrosarcoma cell line; HT-1080-NT fibrosarcoma viability, CellTiter-Glo ATP luminescence, 48 h; Potency, µM (doses to about 46.1 µM), without a hit: top-dose activity, negative = less viability, actives largely listed as cytotoxic; 1.6% of 360,000 active;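 further: NT is the 2HG producing partner of a matched IDH1 knockdown line; 0% = DMSO-treated cells and -100% = media-only wells without cells; nearly all actives have a fitted effect of over 55% in size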
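Compounds were tested in concentration-response format on HT-1080-NT cells for 48 hours at 37 degrees C. Cell viability came from CellTiter-Glo luminescence; curves were classified by r2, response magnitude and activity.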
HepG2 tox: qHTS for Inhibitors of TGF-b: Cytotox Counterscreen; HepG2 CAGA-GFP viability, ATP luminescence, 18 h; Potency, µM (series often up to 46.1 µM), for the others: top-dose activity change, negative = cytotoxicity, hits mostly cytotoxic; 0.76% of 410,000 active; AID 588856, 2011
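HepG2 CAGA-GFP cells (1000/well, DMEM with 1% FBS) received compound, then TGF-beta at 500 pg/mL final, and were incubated 18 hours at 37 degrees C. Viability was read by CellTiter-Glo luminescence. Media-only wells were set as complete cell-killing and DMSO as no toxicity.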
TDP1 cell CPT: qHTS for Inhibitors of human tyrosyl-DNA phosphodiesterase 1 (TDP1): qHTS in cells in presence of CPT; AID 686979, 2013; Potency, µM (doses to about 46.2 µM), for the others: at the top dose activity change, negative = growth inhibition, actives largely listed as inhibitors; chicken DT40 Tdp1-/-;hTDP1 cells + 20 nM CPT, ATP luminescence, 48 h; 12% of 420,000 active; further: on the % scale 0 is the no-effect control and ±100 the full control effect; nearly all actives have a fitted effect of over 55% in size
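Chicken DT40 Tdp1-/- cells stably complemented with human TDP1 were seeded at 400 cells/well in medium containing 20 nM camptothecin, exposed to pin-transferred compounds, and grown at 37 °C for at least 48 hr. Viability was read as ATP luminescence.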
DT40 TDP1 no CPT: qHTS for Inhibitors of human tyrosyl-DNA phosphodiesterase 1 (TDP1): qHTS in cells in absence of CPT; 15% of 420,000 active; AID 686978, 2013; DT40 Tdp1-/- hTDP1 cells, no CPT, ATP luminescence, 48 h; Potency, µM (series often up to 46.2 µM), without a hit: at the top dose activity change, negative = growth inhibition, most hits filed as inhibitors; further: on the % scale 0 is the no-effect control and ±100 the full control effect; nearly all actives have a fitted effect of over 55% in size
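Chicken DT40 Tdp1-/- cells stably complemented with human TDP1 were seeded at 400 cells/well with DMSO in place of 20 nM camptothecin. After compound pinning, cells grew at least 48 hr at 37 °C; viability read by CellTiter-Glo luminescence.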
HT1080 IDH1KD tx: qHTS for induction of synthetic lethality in tumor cells producing 2HG: qHTS for the HT-1080-IDH1KD cell line; HT-1080 IDH1 knockdown viability, ATP luminescence, 48 h; Potency, µM (doses to about 46.1 µM), for the others: top-dose activity, negative = toxicity, usual class: cytotoxic; 2% of 360,000 active; AID 686971, 2013;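 further: 0% = DMSO wells and -100% = cell-free medium wells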
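Knockdown cells (IDH1KD HT-1080) received compounds 2 h after plating at 750 cells/well and were kept 48 h at 37 °C in 5% FBS RPMI. A CellTiter-Glo luminescence read gave % activity for curve fitting.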
TGFb inhibitor: qHTS for Inhibitors of TGF-b. HepG2 CAGA-GFP TGF-b/SMAD3 reporter, GFP fluorescence, 18 h; TGF-beta stimulated, 500 pg/mL final. Potency, µM (titrated, usually from 46.1 µM), for inactives: at the top dose activity, negative = inhibition, usual class: inhibitors. 1.2% of 410,000 active; further: on the % scale 0 is the no-effect control and ±100 the full control effect; nearly all actives have a fitted effect of over 65% in size
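Read-out: total well GFP (ex488/em500-530) summed from mean per-cell fluorescence. Cells: HEPG2 CAGA-GFP, 1% FBS DMEM, 18 h at 37 degrees C with 500 pg/mL final TGF-beta. Unstimulated wells served as the full-inhibition control; stimulated DMSO wells = 0%.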
* hit, by the source's call; ? = inconclusive; / = no result given; [ ] = another dose, or the depositor's remark. The call rests on the fitted dose curve; in most records, active means well fitted curve in the direction sought with a large enough effect; inconclusive means small, poorly fitted or top-dose-only effect, or another doubt; inactive means no such curve, though single readings can be large; an effect the other way counts as inactive or inconclusive. Potency means the concentration at half of the fitted maximal effect.

SMILES	HT1080-NT tox	HepG2 tox	TDP1 cell CPT	DT40 TDP1 no CPT	HT1080 IDH1KD tx	TGFb inhibitor
CCOC(=O)c1ccc(NC(=O)c2c(NCc3sccc3C)sc3c2CCCCC3)cc1	/	23%	12µM*	21µM*	/	97%
C[C@@H]1CN([C@H](C)CO)C(=O)CCCn2nncc2CO[C@H]1CN(C)CC1CC1	20%	1%	3%	-2%	22%	-3%
CCN1CCN(c2cc(C)c3cc(NC(=S)N(CC)CC)ccc3n2)CC1	-11%	-30%	?	?	-7%	-12%
Cc1ccccc1N/C(=C(/C(Cl)=C(Cl)Cl)[N+](=O)[O-])n1nnc2ccccc21	-8%	-13%	16µM*	?	?	-2%
CC(C)OC(=O)CN1C(=O)S/C(=C/c2ccc(N3CCCCC3)o2)C1=O	?	-60%	16µM*	20µM*	11µM*	68%
Cc1ccc(-n2nc(C(=O)N3CCN(c4cc(C)ccc4C)CC3)c3c4ccccc4n(C)c3c2=O)cc1	/	-6%	-15%	-1%	/	-19%
COCc1cc(=O)[nH]c(Nc2nc(C)c3ccccc3n2)n1	?	0%	21µM*	16µM*	?	1%
CC(C)c1csc(CN2CCC(n3nccc3NC(=O)Cc3ccccc3)CC2)n1	3%	0%	?	26µM*	-3%	-2%
COc1ccc(NC(=O)Nc2nnc(N3CCCCCC3)s2)c(OC)c1	/	2%	?	18µM*	/	-13%
CCOc1ccccc1CNC(=O)c1c(C)oc2ncnc(N3CCOCC3)c12	/	9%	-1%	-7%	/	-19%
COc1ccc(NC(=O)NC(C)(C(F)(F)F)C(F)(F)F)cc1	2%	4%	?	16µM*	-2%	0%
CCOc1ncccc1C(=O)NNC(=O)CSc1ccc(Cl)cc1	-2%[9.24 µM]	-17%	?	?	2%	0%
Cn1c(OCc2cccnc2)nc2c1c(=O)n(Cc1ccccc1)c(=O)n2C	-2%	-6%	?	18µM*	-5%	6%
Cc1cccc(NC(=O)C2CCCN(c3cnccn3)C2)c1 (stereo unspecified)	6%	-8%	-2%	-29%	0%	-1%
O=C(NCC1(c2ccccc2)CCCC1)c1ccccc1	3%	-8%	15µM*	12µM*	5%	2%
Cc1ccc(NC(=O)C2CCCN(C(=O)Nc3ccc(F)cc3)C2)cc1 (stereo unspecified)	-14%	-4%	2%	?	-18%	-28%
CCC1CCCCN1S(=O)(=O)c1ccc(NC(=O)C2CC(=O)N(C(C)(C)C)C2)cc1 (stereo unspecified)	19%	-2%	10%	-24%	19%	-11%
Cn1c(N)c(C(=O)CSc2nnc(C3CC3)n2Cc2ccccc2)c(=O)[nH]c1=O	3%	-1%	-20%	5%	-1%	9%
CCOC(=O)C1CCN(c2c(C(=O)c3ccccc3)cnc3ccc(Cl)cc23)CC1	1%	-4%	23µM*	18µM*	-1%	6%
Cc1ccc(-n2nc3c(N4CCC(C(=O)NCc5cccc(F)c5)CC4)nnc(C)c3c2C)cc1	?	-95%	?	18µM*	?	16µM*
Cn1cccc1-c1cc2n(n1)CCC(=O)N2CC(=O)Nc1ccc(F)cc1Cl	/	0%	-9%	0%	/	-5%
CCC(=O)N1CCc2cc(Br)cc(S(=O)(=O)N3CCN(c4ccc(C)cc4)C(C)C3)c21 (stereo unspecified)	/	1%	9%	-6%	/	-23%
Cc1cccn2c(=O)cc(CSc3nnc(NC(=O)C(C)C)s3)nc12	/	-6%	-4%	-14%	/	?
O=C(Nc1ccc2nc3n(c(=O)c2c1)CCCC3)c1cccc(F)c1	2%	-2%	-30%	-21%	3%	7%
O=C(O)CCC(=O)Nc1ccccc1C(=O)NCc1ccco1	13%	14%	0%	3%	7%	5%
SMILES	HT1080-NT tox	HepG2 tox	TDP1 cell CPT	DT40 TDP1 no CPT	HT1080 IDH1KD tx	TGFb inhibitor
NS(=O)(=O)c1ccc(NC(=S)NC(=O)c2ccc(Br)o2)cc1	14%	-7%	?	?	-7%	-2%
Cc1ccc([C@H]2C[C@@H](n3cc(COC(=O)c4ccccc4)nn3)[C@H](O)CN2CC2CCCCC2)cc1	1%	-8%	?	?	1%	-6%
Cc1cccc(N2CCN(c3ncnc4onc(-c5ccc(F)cc5)c34)CC2C)c1 (stereo unspecified)	/	-25%	16µM*	15µM*	/	?
O=C(O)Cc1c[nH]c2ccccc12	-3%	-4%	4%	4%	1%	-1%
CCc1ccc(Nc2nc(C)cc(C)c2C(N)=O)cc1	1%	3%	?	6.5µM*	1%	-18%
CCOc1ccc(NC(=O)c2nc(S(=O)(=O)Cc3ccccc3C)ncc2Cl)cc1	/	-101%	1µM*	0.71µM*	/	13µM*
NS(=O)(=O)c1cc2c(cc1Cl)NC(c1ccccc1OCC(=O)O)NS2(=O)=O (stereo unspecified)	0%	6%	-2%	?	15%	11%
O=C(CSc1nnc(-c2ccc(Br)cc2)n1-c1ccccc1)c1ccccc1	/	0%	7.3µM*	4.1µM*	/	-19%
O=C(c1cccc(Br)c1)N1CCN(S(=O)(=O)N2CCCCC2)CC1	-7%	-6%	-5%	-6%	-6%	-4%
O=C(Nc1ccc(C(=O)N2CCOCC2)cc1)c1cnn2c(C(F)F)cc(-c3ccccc3)nc12	-1%	1%	?	5.8µM*	-2%	5%
CCCS(=O)(=O)NCc1c(C)ncc2c1CCN(C(=O)c1cccc(C(F)(F)F)c1)C2	/	/	4%[9.04 µM]	-9%	/	/
OC(COCc1cccs1)CN1CCN(c2cccc(C(F)(F)F)c2)CC1 (stereo unspecified)	4%	-42%	18µM*	21µM*	6%	?
COCC(=O)NCc1ccc2c(c1)cc(C)n2C	2%	-37%	9%	-2%	-2%	-15%
CCCCNC(=O)C1C(c2ccccc2)=Nc2ccccc2N1C(=O)c1ccc(C)cc1 (stereo unspecified)	?	/	13µM*	?	?	/

Source: PubChem (National Center for Advancing Translational Sciences (NCATS))
